# Results as given in PubChem BioAssay.
# Values joined by “and” are separate entries in the source; they are usually repeats but may differ in a detail not shown here. Identical values can stand only once. Inconclusive results are not listed. For part of these data: Results with a measured potency or affinity are listed apart. Active and inactive are the calls of the source.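 How the source made its calls, unless noted: active means at least 20% inhibition of 6-phosphogluconate dehydrogenase activity; inactive means the rest.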
# Key:
# [1] = target: 6-phosphogluconate dehydrogenase, decarboxylating (Homo sapiens) (UniProt P52209); test: inhibition of human phosphogluconate dehydrogenase – biochemical, recombinant enzyme, NADPH absorbance, primary screen (AID 1159550); conditions: recombinant 6PGD, NADPH absorbance 341 nm; at 10 µM; stronger effect = higher value
# [2] = EMT-state selective cytotoxicity in co-culture – imaging, PC-3E GFP, TEM4-18 mCherry, primary screen (AID 1345086;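 active means compounds killing one labelled cell type while sparing the other, by normalised counts and ratio limits, not self-fluorescent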;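 on all read-outs here: cells exposed to compound for 72 h before imaging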;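 on red/green cell ratio (normalised): normalised mesenchymal count divided by normalised epithelial count so high means epithelial killing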); conditions: PC-3E GFP / TEM4-18 mCherry co-culture, imaging cell counts, at 1 µM; for red/green cell ratio (normalised): actives lie on both sides, counts scaled to control wells, 1 = unselective
# [3] = target: Mitogen-activated protein kinase 7 (Homo sapiens) (UniProt Q13164); test: Gal4-ERK5 driven luciferase induction – cell-based, HTS, primary screen (AID 1508626;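 active means luciferase signal above three times the same-plate solvent-only control wells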;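 further: luciferase driven by Gal4-ERK5 fusion binding five Gal4 sites before minimal TATA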); conditions: HeLa Gal4-ERK5 transactivation, 18 h, at 5 µM, stronger effect = higher value
# [4] = blockers of polyQ-driven CASP3 activation – cell-based (AID 1583); conditions: polyglutamine-induced caspase-3 activation, cell assay; stronger effect = higher value;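 tested at 10 µM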
# [5] = yeast 75Q aggregation reduction – 75Q-TubU reporter (AID 1593); conditions: Yeast 75Q polyglutamine aggregation reporter
# [6] = blockers of cytochrome c efflux from mitochondria – biochemical, purified mitochondria (AID 1603); conditions: stronger effect = lower value;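 further: mouse liver mitochondria challenged with calcium chloride; signal normalized to the plate average as 100%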
# [7] = polyglutamine aggregate formation blockers (AID 1604); conditions: polyglutamine-induced protein aggregation inhibition assay; stronger effect = higher value; tested at 2.5 µM
# [8] = glutamate transport activators, MN-1 cells, MN-1 cell line (AID 1612); conditions: MN-1 motor neuron cells, stronger effect = higher value;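 further: tested at 1 µM final; 0% = mean of DMSO vehicle wells on each plate; positive means more glutamate uptake than control and negative means less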
# [9] = 75Q-TubH aggregate inhibition, S. cerevisiae, yeast (AID 1616); conditions: S. cerevisiae 75Q-TubH polyglutamine aggregation suppression; stronger effect = higher value
# [10] = compounds altering circadian rhythm period length – cell-based, LOPAC library, luminescence reporter (AID 2774; call rule not given here;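 further: values are relative to mean of DMSO wells on each plate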); conditions: circadian reporter cells, at 7 µM, actives lie on both sides
# [11] = restoration of touch response, mutant HTT neurons – whole organism, C. elegans mechanosensory neurons, N-terminal huntingtin (AID 1599); conditions: C. elegans polyQ-huntingtin mechanosensory neurons, stronger effect = higher value
# [12] = GFP-Q80 aggregate reduction, neuronal-like cells, cell-based, NGF-treated PC12, GFPQ80 (AID 1614); conditions: PC12 NGF-treated GFP-polyQ80 inclusion reduction;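 further: lower means fewer inclusions and 0 means no inclusions at all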
# [13] = P. berghei load reduction in hepatocytes – cell-based, HepG2, luciferase luminescence, HepG2 viability, primary screen (AID 624349; in the data active means parasite load remaining mostly below about 12%, no sharp cut-off; inactive means mostly above about 10%;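 further: 100% = mean of DMSO negative control wells on the same plate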); conditions: P. berghei liver stage in HepG2, luciferase luminescence, concentration not given here; parasite load remaining: stronger effect = lower value; viability: measured here: HepG2 viability without parasites
# [14] = system: Hepatitis C virus NS3 helicase; test: blockers of NS3h binding to ssDNA – biochemical, fluorescence polarization, LOPAC1280 library, primary screen (AID 687035; in the data active means inhibition above about 37%); conditions: Purified HCV NS3 helicase, Cy5-dT15 ssDNA binding fluorescence polarization; stronger effect = higher value; concentration not given here
# [15] = compounds altering Cy5-DNA-NS3h complex signal – biochemical, LOPAC1280, artefact control for HCV NS3 helicase inhibitor project (AID 687037; call rule not given here); conditions: Cy5-DNA-NS3h complex fluorescence interference counterscreen
# [16] = system: Aerobactin synthetase IucA (Klebsiella pneumoniae); test: inhibition of K. pneumoniae IucA enzyme – biochemical, Tocris library, absorbance (AID 1345561; call rule not given here;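 further: 100% = enzyme without compound and 0% = no enzyme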); conditions: purified IucA enzyme assay, absorbance (OD) read-out; stronger effect = lower value;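 tested at 8 µM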
# [17] = viability loss in pontine glioma line – cell-based, SU-DIPG-XVII, MIPE5.0, CellTiter-Glo, qHTS, dose response (AID 1347060; cut-off not given, nearly all actives have AC50 up to about 26 µM); conditions: CellTiter-Glo ATP luminescence
# [18] = viability loss in pontine glioma line – cell-based, JHH-DIPG-1, MIPE4.0, CellTiter-Glo, qHTS, dose response (AID 1347062; cut-off not given, nearly all actives have AC50 up to about 27 µM); conditions: JHH-DIPG-1 viability, CellTiter-Glo ATP luminescence
# [19] = viability loss in pontine glioma line – cell-based, SU-DIPG-IV, MIPE4.0, CellTiter-Glo, qHTS, dose response (AID 1347063; cut-off not given, nearly all actives have AC50 up to about 30 µM;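 further: compound exposure lasted 48 hours before the viability readout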); conditions: CellTiter-Glo ATP luminescence
# [20] = viability loss in pontine glioma line – cell-based, SU-DIPG-XIII, MIPE5.0, CellTiter-Glo, qHTS, dose response (AID 1347064; cut-off not given, nearly all actives have AC50 up to about 23 µM); conditions: CellTiter-Glo ATP luminescence
# [21] = viability loss in pontine glioma line – cell-based, SU-DIPG-XXV, MIPE5.0, CellTiter-Glo, qHTS, dose response (AID 1347065; cut-off not given, nearly all actives have AC50 up to about 26 µM;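 further: cells exposed to compound for 48 hours before ATP readout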); conditions: CellTiter-Glo ATP luminescence
# [22] = growth inhibition of DIPG cells – cell-based, MIPE4.0 library, CellTiter-Glo luminescence, qHTS (AID 1347066; cut-off not given, nearly all actives have AC50 up to about 30 µM;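 further: cells exposed to compound for 48 hours before readout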); conditions: SU-DIPG-VI viability, CellTiter-Glo ATP luminescence
# [23] = JHH-DIPG-1 glioma cell viability, MIPE5.0 library, CellTiter-Glo luminescence, qHTS (AID 1347067; cut-off not given, nearly all actives have AC50 up to about 26 µM;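 further: cells exposed to compound for 48 hours before readout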); conditions: JHH-DIPG-1 glioma viability, CellTiter-Glo ATP luminescence
# [24] = growth inhibition of DIPG cells – cell-based, MIPE5.0 library, qHTS (AID 1347068; cut-off not given, nearly all actives have IC50 up to about 30 µM); conditions: SU-DIPG-XXV viability
# [25] = chitosan synthesis blockers in C. neoformans – flow cytometry, Cibacron Brilliant Red staining (AID 1347148; call rule not given here;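 further: compound exposure lasted three days at 37 degrees C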); conditions: Cryptococcus neoformans chitosan, stronger effect = lower value; at 10 µM unless noted
# [26] = blockers of cellular phospholipid synthesis – cell-based, LOPAC library, screen 4, primary screen (AID 1347384; call rule not given here); conditions: animal cells, phospholipid biosynthesis inhibition screen; at 10 µM
# [27] = MELAS cybrid and Rieske KO viability enhancers – cell-based, MELAS cybrids, Rieske KO mouse fibroblasts, CellTiter-Glo, primary screen (AID 1508586;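 active means mean z-score across replicates of 1.96 or higher in either the MELAS or the Rieske mutant cell line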;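 further: z relative to plate mean and SD of compound and empty wells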); conditions: low glucose
# [28] = galactose survival enhancers in mitochondrial complex I cybrids – cell-based, galactose medium, ATP luminescence, primary screen (AID 1645843;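 active means z-score of at least 1.8 in each of two replicates, scored against plate mean and spread of sample wells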;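 further: positive z means more ATP and so rescue of galactose-driven cybrid death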); conditions: complex I mutant cybrid cells, 72 h, stronger effect = higher value
# [29] = compounds altering viability of human ES cells (AID 493140; call rule not given here;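 further: cells exposed to compounds for four days before counting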); conditions: human embryonic stem cell survival screen; stronger effect = higher value
# [30] = rescue of PC12 cells from polyQ htt toxicity – LDH release (AID 1610); conditions: PC12 mutant huntingtin toxicity, final LDH at 4 uM, stronger effect = lower value
# [31] = measured here: epithelial PC-3E GFP cell survival
# [32] = measured here: mesenchymal TEM4-18 mCherry cell survival
# Sequence of Mitogen-activated protein kinase 7 (Homo sapiens) (Q13164 whole entry, looked up, the tested form may be a part): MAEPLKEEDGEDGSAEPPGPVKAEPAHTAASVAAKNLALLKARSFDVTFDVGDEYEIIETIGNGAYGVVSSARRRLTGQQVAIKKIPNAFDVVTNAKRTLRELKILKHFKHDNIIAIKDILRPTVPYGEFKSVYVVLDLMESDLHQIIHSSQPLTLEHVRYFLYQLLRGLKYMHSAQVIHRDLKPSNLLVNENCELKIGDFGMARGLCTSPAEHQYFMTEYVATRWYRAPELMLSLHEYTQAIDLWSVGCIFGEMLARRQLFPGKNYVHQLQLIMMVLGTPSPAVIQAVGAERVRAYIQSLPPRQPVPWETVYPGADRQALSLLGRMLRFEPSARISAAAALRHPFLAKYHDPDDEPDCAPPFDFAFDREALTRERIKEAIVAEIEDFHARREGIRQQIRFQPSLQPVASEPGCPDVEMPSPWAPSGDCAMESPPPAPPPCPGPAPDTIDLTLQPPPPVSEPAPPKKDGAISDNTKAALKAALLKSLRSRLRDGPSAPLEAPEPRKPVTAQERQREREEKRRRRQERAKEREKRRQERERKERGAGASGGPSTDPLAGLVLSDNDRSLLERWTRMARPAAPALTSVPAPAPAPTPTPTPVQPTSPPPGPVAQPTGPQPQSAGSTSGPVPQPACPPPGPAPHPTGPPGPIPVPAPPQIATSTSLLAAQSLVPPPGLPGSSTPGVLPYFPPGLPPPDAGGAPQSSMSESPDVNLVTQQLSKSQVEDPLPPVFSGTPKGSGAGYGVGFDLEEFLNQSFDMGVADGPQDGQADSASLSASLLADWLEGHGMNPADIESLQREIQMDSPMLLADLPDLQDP
# Sequence of 6-phosphogluconate dehydrogenase, decarboxylating (Homo sapiens) (P52209 whole entry, looked up): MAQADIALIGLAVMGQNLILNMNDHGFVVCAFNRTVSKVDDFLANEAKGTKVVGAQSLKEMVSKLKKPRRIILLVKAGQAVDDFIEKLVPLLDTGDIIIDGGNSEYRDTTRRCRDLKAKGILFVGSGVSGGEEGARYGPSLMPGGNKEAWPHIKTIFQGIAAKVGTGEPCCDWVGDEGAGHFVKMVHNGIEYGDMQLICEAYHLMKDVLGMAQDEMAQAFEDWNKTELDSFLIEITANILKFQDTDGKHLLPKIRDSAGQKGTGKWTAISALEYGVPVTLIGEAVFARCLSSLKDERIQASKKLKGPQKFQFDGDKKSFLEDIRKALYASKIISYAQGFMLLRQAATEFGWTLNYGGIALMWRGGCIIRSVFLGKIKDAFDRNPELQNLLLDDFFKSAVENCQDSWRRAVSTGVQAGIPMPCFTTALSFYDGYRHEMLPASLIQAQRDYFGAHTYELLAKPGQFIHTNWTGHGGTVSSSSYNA
structure (smiles),measurement,setting,value
COc1c2c(cc3occ(-c4ccc5c(c4)OCO5)c(=O)c13)OC(C)(C)C=C2,inhibition,[1],-0.247% (inactive)
same,red/green cell ratio (normalised),[2],0.95 (inactive)
same,normalised cell number,[2]; [31],1.19
same,normalised cell number,[2]; [32],1.14
same,luciferase signal,[3],60 AU (inactive)
O=C1c2ccc(O)c(O)c2C(=O)c2c(O)ccc(O)c21,inhibition,[4],-8.08%
same,score,[5],1.47
same,cytochrome c release ratio,[6],0.18
same,inhibition of aggregation,[7],38.2%
same,glutamate uptake change,[8],32%
same,aggregation suppression score,[9],0.505
same,inhibition,[1],4.26% (inactive)
same,red/green cell ratio (normalised),[2],1.12 (inactive)
same,normalised cell number,[2]; [31],0.82
same,normalised cell number,[2]; [32],0.92
same,luciferase signal,[3],76 AU (inactive)
O=c1[nH]c2cc(Cl)c(Cl)cc2[nH]c1=O,period change,[10],0.15 h (inactive)
same,inhibition,[1],1.1% (inactive)
same,red/green cell ratio (normalised),[2],1.09 (inactive)
same,normalised cell number,[2]; [31],0.94
same,normalised cell number,[2]; [32],1.02
same,luciferase signal,[3],40 AU (inactive)
O=C(O)c1cc(=O)c2cccc(O)c2[nH]1,inhibition,[4],-21.7%
same,score,[5],0.98
same,rescue above control,[11],-4.01
same,cytochrome c release ratio,[6],1.01
same,inhibition of aggregation,[7],57.7%
same,glutamate uptake change,[8],9.13%
same,inclusion score,[12],1
same,aggregation suppression score,[9],1.12
same,parasite load remaining,[13],174% (inactive)
same,viability,[13],71.4%
same,inhibition,[1],4.89% (inactive)
same,red/green cell ratio (normalised),[2],1.29 (inactive)
same,normalised cell number,[2]; [31],0.88
same,normalised cell number,[2]; [32],1.13
same,luciferase signal,[3],100 AU (inactive)
NC(=O)c1cccc(N)c1,inhibition,[4],-48.2%
same,score,[5],1.17
same,rescue above control,[11],-8.42
same,cytochrome c release ratio,[6],1.08
same,inhibition of aggregation,[7],86.1%
same,glutamate uptake change,[8],20.1%
same,inclusion score,[12],2
same,aggregation suppression score,[9],1.37
same,period change,[10],0.16 h (inactive)
same,inhibition,[14],0% (inactive)
same,fluorescence ratio (interference),[15],1 (inactive)
same,inhibition,[1],10.1% (inactive)
same,remaining activity,[16],96.2% (inactive)
same,outcome,[17],inactive
same,outcome,[18],inactive
same,outcome,[19],inactive
same,outcome,[20],inactive
same,outcome,[21],inactive
same,outcome,[22],inactive
same,outcome,[23],inactive
same,outcome,[24],inactive
same,fold fluorescence,[25],5.59 [at 367.2 µM] (inactive)
same,outcome,[26],inactive
same,z-score,"[27]; MELAS cybrid survival, CellTiter-Glo 48 h, stronger effect = higher value",-0.453 (inactive) and -0.332 (inactive)
same,z-score,"[27]; Rieske KO mouse fibroblast survival, CellTiter-Glo 72 h",0.178 and -0.721
same,luciferase signal,[3],104 AU (inactive)
same,z-score,[28],0.345 (inactive) and 1.35 (inactive)
NC(Cn1ccc(=O)c(O)c1)C(=O)O (configuration not stated),inhibition,[4],-4.48%
same,score,[5],0.73
same,rescue above control,[11],-6.31
same,cytochrome c release ratio,[6],0.84
same,inhibition of aggregation,[7],7.48%
same,glutamate uptake change,[8],15.6%
same,inclusion score,[12],2
same,aggregation suppression score,[9],0.845
same,survival,[29],11.3 (inactive)
same,parasite load remaining,[13],81.8% (inactive) and 76.8% (inactive)
same,viability,[13],72.6%
same,inhibition,[1],17.3% (inactive)
same,red/green cell ratio (normalised),[2],1.1 (inactive)
same,normalised cell number,[2]; [31],0.94
same,normalised cell number,[2]; [32],1.04
CCCCC[C@H](CC(=O)O)C(=O)O,inhibition,[1],0.671% (inactive)
same,red/green cell ratio (normalised),[2],0.96 (inactive)
same,normalised cell number,[2]; [31],0.99
same,normalised cell number,[2]; [32],0.94
same,luciferase signal,[3],40 AU (inactive)
CC(C)=CC1C(C(=O)O)C1(C)C (configuration not stated),inhibition,[1],-0.837% (inactive)
same,red/green cell ratio (normalised),[2],1.07 (inactive)
same,normalised cell number,[2]; [31],0.96
same,normalised cell number,[2]; [32],1.03
same,luciferase signal,[3],44 AU (inactive)
O=C(Nc1ccccc1)Nc1ccccc1,inhibition,[1],0.726% (inactive)
same,red/green cell ratio (normalised),[2],0.79 (inactive)
same,normalised cell number,[2]; [31],1.16
same,normalised cell number,[2]; [32],0.91
same,luciferase signal,[3],108 AU (inactive)
COc1cc(OC)c2ccc(=O)oc2c1,inhibition,[4],-1.21%
same,score,[5],0.96
same,rescue above control,[11],0.64
same,cytochrome c release ratio,[6],0.64
same,inhibition of aggregation,[7],96.2%
same,glutamate uptake change,[8],-7.62%
same,inclusion score,[12],2
same,aggregation suppression score,[9],0.869
same,parasite load remaining,[13],128% (inactive)
same,viability,[13],69.7%
same,inhibition,[1],9.07% (inactive)
same,red/green cell ratio (normalised),[2],1.1 (inactive)
same,normalised cell number,[2]; [31],0.96
same,normalised cell number,[2]; [32],1.05
same,luciferase signal,[3],64 AU (inactive)
O=C1C=CC(=C(c2ccc(O)cc2)c2ccc(O)cc2)C=C1,inhibition,[4],28.5%
same,score,[5],1.1
same,rescue above control,[11],-3.26
same,cytochrome c release ratio,[6],1.26
same,inhibition of aggregation,[7],83.1%
same,normalised LDH release,[30],0.611
same,glutamate uptake change,[8],-0.24%
same,aggregation suppression score,[9],1.13
same,inhibition,[1],7.03% (inactive)
same,red/green cell ratio (normalised),[2],0.79 (inactive)
same,normalised cell number,[2]; [31],1.03
same,normalised cell number,[2]; [32],0.82
same,luciferase signal,[3],148 AU (inactive)
CCC(C(=O)O)c1ccccc1 (configuration not stated),inhibition,[1],-10% (inactive)
same,red/green cell ratio (normalised),[2],1.07 (inactive)
same,normalised cell number,[2]; [31],1.08
same,normalised cell number,[2]; [32],1.15
same,luciferase signal,[3],76 AU (inactive)
Oc1ccc([C@H]2Oc3cc(O)cc(O)c3C[C@H]2O)cc1,inhibition,[1],2.29% (inactive)
same,red/green cell ratio (normalised),[2],0.95 (inactive)
same,normalised cell number,[2]; [31],0.99
same,normalised cell number,[2]; [32],0.94
same,luciferase signal,[3],140 AU (inactive)
CC(=O)N[C@@H]1[C@@H](O)[C@H](O)[C@@H](CO)O[C@H]1O,inhibition,[4],0.38%
same,score,[5],1.2
same,rescue above control,[11],2.33
same,cytochrome c release ratio,[6],0.85
same,inhibition of aggregation,[7],91.6%
same,glutamate uptake change,[8],-1.05%
same,inclusion score,[12],2
same,aggregation suppression score,[9],1.62
same,parasite load remaining,[13],72.2% (inactive)
same,viability,[13],78.3%
same,inhibition,[1],-7.13% (inactive)
same,red/green cell ratio (normalised),[2],0.98 (inactive)
same,normalised cell number,[2]; [31],1
same,normalised cell number,[2]; [32],0.98
same,luciferase signal,[3],64 AU (inactive)
